Most compounds without a hit are left out; they make up all but 2.4% or so of the library.
D2 ag-1: HTS Assay for Allosteric Agonists of the Human D2 Dopamine Receptor: Primary Screen for Agonists; activation, % at 2 µM; HEK293 T-REx D2 cells, calcium flux agonist mode; D(2) dopamine receptor (Homo sapiens), P14416; 340,000 tested, 0.53% active; AID 485358, 2010;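 active means activation over 3 SD above normal in the single-dose calcium agonist read, cut at about 30% in these data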
Target sequence (P14416 whole entry, looked up): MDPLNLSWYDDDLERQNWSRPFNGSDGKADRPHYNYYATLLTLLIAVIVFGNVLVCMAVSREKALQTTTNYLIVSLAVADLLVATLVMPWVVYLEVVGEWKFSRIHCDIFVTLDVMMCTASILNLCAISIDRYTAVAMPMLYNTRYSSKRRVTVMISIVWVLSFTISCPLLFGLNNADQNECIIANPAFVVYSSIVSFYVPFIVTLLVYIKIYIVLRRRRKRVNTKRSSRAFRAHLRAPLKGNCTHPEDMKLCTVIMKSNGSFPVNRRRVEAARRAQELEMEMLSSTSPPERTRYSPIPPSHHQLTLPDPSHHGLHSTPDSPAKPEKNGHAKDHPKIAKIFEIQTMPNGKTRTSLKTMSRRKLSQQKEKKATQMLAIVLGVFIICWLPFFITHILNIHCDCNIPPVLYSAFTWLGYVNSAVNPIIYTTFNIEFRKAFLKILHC
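Tetracycline-induced HEK293 Trex cells with D2 receptor force-coupled to calcium signaling, plated overnight at 30 C and loaded with no-wash calcium dye. Calcium flux read kinetically for 180 s after compound addition; responses flag agonists.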
D2 PAM-1: HTS Assay for Positive Allosteric Modulators of the Human D2 Dopamine Receptor: Primary Screen for Potentiators. 340,000 tested, 0.34% active. HEK293 T-REx D2, calcium flux, EC20 dopamine potentiation. potentiation, % at 10 µM;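 active means potentiation over 3 SD above the plate norm, cut at about 30% in these data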
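Cells plated with tetracycline inducer and held overnight at 30 C; calcium dye loaded 30–90 min at room temperature; baseline taken, compound added and read 180 s; EC20 dopamine then added and read 180 s.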
D2 ag-2: Beta-Arrestin HTS for Positive Allosteric Modulators of the Human D2 Dopamine Receptor: Agonists. D(2) dopamine receptor (Homo sapiens), P14416. DiscoveRx PathHunter D2 beta-arrestin, luminescence, 90 min; 100% = 57 uM dopamine signal. activation, % (test concentration not listed). 360,000 tested, 0.084% active; in the data active means activation above about 40%; inconclusive means between about 15% and that limit
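DiscoveRx PathHunter D2 beta-arrestin cells (2,100/well) attached overnight, then compound-stimulated 90 min at 37 C in HBSS/10 mM HEPES/0.1% Tween-20 buffer; beta-galactosidase complementation read by luminescence after 1 h at ambient temperature. Dopamine 57 uM final (EC100) as control.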
D2 antag: HTS Assay for Allosteric Antagonists of the Human D2 Dopamine Receptor: Primary Screen for Antagonists | D(2) dopamine receptor (Homo sapiens), P14416 | HEK293 TREx D2 cells, calcium flux, dopamine EC80 | inhibition, % at 10 µM | 340,000 tested, 2% active | AID 485344, 2010; in the data active means inhibition above about 30%; inactive means below that, where a call was filed
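Inhibition of EC80 dopamine-driven calcium flux, recorded kinetically, defines activity here; cells are a tetracycline-induced HEK293 T-REx line expressing force-coupled D2.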
D2 PAM-2: Beta-Arrestin HTS for Positive Allosteric Modulators of the Human D2 Dopamine Receptor: Potentiators; DiscoveRx D2 beta-arrestin cells, luminescence, 90 min; 100% = 57 uM dopamine signal; D(2) dopamine receptor (Homo sapiens), P14416; potentiation, % (no concentration beside the values); 360,000 tested, 0.23% active; AID 624464, 2012; in the data active means potentiation above about 50%; inconclusive means mostly about 30% to 49%
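D2 cells co-treated with compound plus 50 nM dopamine (EC20) for 90 min at 37 deg C to detect potentiation. Beta-arrestin recruitment was read as enzyme-fragment luminescence after 1 h at ambient temperature. Full response was set by 57 uM dopamine.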
Numbers stand for hits; 0 = inactive; ? = inconclusive; - = no result given.

SMILES | D2 ag-1 | D2 PAM-1 | D2 ag-2 | D2 antag | D2 PAM-2
COc1ccc(OC)c(S(=O)(=O)N2CCN(CC(O)COc3ccc(C#N)cc3)CC2)c1 (centres undefined) | 0 | 0 | 0 | 0 | 0
Cc1csc2ncnc(NC3CCN(Cc4ccccc4)CC3)c12 | 0 | 0 | 0 | 79 | 0
CC(C)Cc1ccc(C(C)C(=O)Nc2ccc(O)cc2)cc1 (centres undefined) | 0 | 0 | 0 | 38.8 | 0
O=C(C[n+]1ccc(-c2ccccc2)cc1)Nc1ccc([N+](=O)[O-])cc1 | 0 | 0 | 0 | 36.9 | 0
Cc1ccc(NC(=O)CC2Oc3ccccc3NC2=O)cc1C (centres undefined) | 0 | 0 | - | - | -
COc1ccc(NC(=O)Cn2c(=O)n(Cc3ccccc3)c(=O)c3oc4ccccc4c32)cc1Cl | 0 | 0 | - | - | -
CCCCN(C(=O)CCC(=O)Nc1cc(C)on1)C(C(=O)NC(C)(C)C)c1ccccc1Cl (centres undefined) | 0 | - | 0 | 0 | 0
CCc1ccc2nc(N(Cc3cccnc3)C(=O)Cc3ccccc3)sc2c1 | 0 | 0 | - | - | -
O=C(CCCCCN1C(=O)CCC1=O)Nc1ncn[nH]1 | 0 | - | 0 | 45.4 | 0
Cn1c(C(=O)NCc2cccc(F)c2)cc2cc(S(=O)(=O)N3CCCCC3)ccc21 | 0 | 0 | - | - | -
COc1cccc(C2c3c(-c4ccccc4O)n[nH]c3C(=O)N2CCc2ccc(OC)c(OC)c2)c1 (centres undefined) | - | 0 | - | - | -
c1ccc(-c2ccccc2OCCCN2CCCCCC2)cc1 | 0 | 0 | 0 | 56.2 | 0
C=C1CCN([C@@H](C)C(=O)OCc2cccc(C)c2)S(=O)(=O)c2ccccc21 | 0 | 0 | 0 | 31 | 0
Cc1ccc(NC(=S)N(CCN(C)C)C(C)c2cccnc2)c(C)c1 (centres undefined) | 0 | 32.3 | 0 | 0 | 0
O=C(C1CCC(C(=O)N2CCc3ccccc32)CC1)N1CCc2ccccc21 (centres undefined) | 0 | 0 | 0 | 0 | 0
COc1ccc(CNC(=O)CCC(=O)N2CC3CCCN3c3ccccc32)cc1 (centres undefined) | 0 | 0 | - | - | -
Cc1ccc(CN2CCC(NC(=O)c3ccccc3)CC2)cc1 | 0 | 0 | 0 | 89.7 | 0
NC(=O)C1CCN(CC(=O)c2c[nH]c3ccc(F)cc23)CC1 | 0 | 0 | 0 | 0 | 0
Cc1ccc(S(=O)(=O)n2nc(-c3ccccc3)nc2NCc2ccccc2Cl)cc1 | 0 | 0 | - | - | -
CCn1cc(C(=O)O)c(=O)c2cc(F)c(N3CCN(C(=S)NC(=O)c4ccccc4Br)CC3)cc21 | 0 | 30.7 | 0 | 0 | 0
COc1ccc(OCC(=O)N/N=C\c2ccco2)cc1 | 0 | 0 | 0 | 0 | 0
CCN(CC)CCOc1nnc(-c2ccc(C)cc2)c2ccccc12 | 0 | 0 | 0 | 35.6 | 0
COc1ccc(/C=N/NC(=O)c2nn(-c3ccccc3)c(=O)c3c(N)scc23)cc1 | 0 | 0 | 0 | 0 | 0
COc1ccc(C(=O)Nc2cccc(NC(=O)c3ccc(OC)c(OC)c3)n2)cc1OC | 0 | 0 | 0 | 0 | 85
CCN(CC(=O)NCc1ccc(F)cc1)C(=O)/C=C/c1ccc(OC)cc1 | 0 | 0 | 0 | 0 | 0
SMILES | D2 ag-1 | D2 PAM-1 | D2 ag-2 | D2 antag | D2 PAM-2
CCOc1ccc(CNC(=O)c2ccc(-c3nc(CS(=O)(=O)c4ccccc4)c(C)o3)cc2)cc1 | 0 | 0 | - | - | -
Cc1ncc(COC(=O)C(C)C)c2cc(C(=O)Nc3ccccc3C(F)(F)F)c(=O)oc12 | 0 | 0 | - | - | -
Cc1ccc(/C=N/NC(=O)c2cccs2)cc1[N+](=O)[O-] | 0 | 0 | 0 | 35 | 0
COc1ccc(C(C)=O)cc1COC(=O)Cc1n[nH]c(=O)c2ccccc12 | 0 | 0 | 0 | 33 | 0
CCOC(=O)C(NC(=O)c1ccccc1)=C1C=C(C)OC(C)=C1 | 0 | 30 | 0 | 0 | 0
Cc1cccc(C(C)C)c1NC(=O)COC(=O)CN1C(=O)C2CC=CCC2C1=O (centres undefined) | 0 | 0 | 0 | 0 | 0
CCNc1nc(Oc2ccc(=O)n(-c3ccccc3)n2)nc(N(C)C)n1 | 0 | 0 | 0 | 0 | ?

From PubChem
